± gives the standard deviation.

The results in this text go back to the supplement of paper PMC10338343.

This experiment concerns MILI (PIWIL2) piRISC loaded with piRNA #1 (26 nt). The experiment in a line: pre-steady-state target cleavage rate (min^-1); guide: piRNA #1 5'p-UGAGGUAGUAGGUUGUAUAGUAUCCA; MIWI and MILI are mouse PIWI proteins and EfPiwi is from a freshwater sponge; tags in brackets are library labels; higher = faster piRNA-guided slicing of the target. Particulars: auxiliary factor: 500 nM mouse GTSF1. Summed up:
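A transcribed, DNA-blocked target RNA library (0.1 nM) and 1 nM active affinity-purified piRISC bearing one synthetic guide were incubated in HEPES–potassium acetate buffer at 33 °C for 0–8 or 0–960 min, either with or without 500 nM GTSF1 partner protein. Uncleaved targets were sequenced, normalised to depth and to weakly complementary targets, and pooled over three trials, with k3 capped at 0.0001 min^-1. The pre-steady-state cleavage rate was derived with a burst-and-steady-state fit.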
On to GGAGACCUAUGUAUACAAGCAACUACCUCA, for which the “pre-steady-state target cleavage rate” value was 0.0055 ± 0.0022.
As for GGAGACCUAACUUUACAUCCUACUACCUCA, the “pre-steady-state target cleavage rate” value was determined as 0.143 ± 0.025.
Take GGAGACCUAUGAAUACAACCUACUAACCUCA: the “pre-steady-state target cleavage rate” value worked out at 0.0105 ± 0.0027.
Take GGAGACCUAACUAUACAUGCUACUACCUCA: the “pre-steady-state target cleavage rate” value came out at 0.0788 ± 0.013.
GGAGACCUAACUAUACAAACUACUACCUCA: the “pre-steady-state target cleavage rate” value came out at 0.248 ± 0.025.
In the case of GGAGACCUUACUAUACAUCCUACUUCCUCA, the “pre-steady-state target cleavage rate” value is 0.183 ± 0.031.
Take GGAGACCUAUCUAUACAAGGAACUACCUCA: the “pre-steady-state target cleavage rate” value amounted to 0.0048 ± 0.002.
Regarding GGAGACCAUACUAUACUACCUUCUACCUCA, the “pre-steady-state target cleavage rate” value came to 0.0171 ± 0.0044.
On to GGAGACCUAUGAUUACAACCUAUUACCUCA, for which the “pre-steady-state target cleavage rate” value stood at 0.00348 ± 0.0024.
With GGAGACCUAACUAUACUACCUACUACCACA, the “pre-steady-state target cleavage rate” value was found to be 0.0974 ± 0.017.
With GGAGACCUAUGAUAACAUCCUACUACCUCA, the “pre-steady-state target cleavage rate” value came to 0.00447 ± 0.0023.
Next, GGAGACCUUACUAUACAAACUACUACCUCA: 0.204 ± 0.014.
On to GGAGACCUAUGAAUACUACCUACUUCCUCA, for which the “pre-steady-state target cleavage rate” value was 0.0037 ± 0.0024.
For GGAGACCUAUGAUAUGUUCCUACUAGCUCA the value was less than 0.0001; for GGAGACCUAUCUAUACAACCUACAACGUCA, 0.0102 ± 0.004.
